From PubChem BioAssay
HIV RNase H inh-1: blocks HIV-1 RNase H cleavage of RNA/DNA duplex; AID 565; RT-RNase H RNA/DNA duplex cleavage, fluorescence; hit rate 1.9% among 65,000; inhibition, % at 10 µM; P04585; in the data active = inhibition above about 50%
RmlC RmlD mix: mixture blocks RmlC and RmlD coupled enzyme activity | inhibition, % at 5.5 µM | RmlC/RmlD coupled enzyme inhibition, 384-well mixture HTS | AID 1532 | hit rate 0.39% among 110,000; in the data active = inhibition above about 30%, passing the limit was not always enough; inconclusive = no clear call, values can overlap the other calls
HIV RNase H inh-2: confirmation of HIV-1 reverse transcriptase RNase H inhibitors; inhibition, % at 10 µM; shares compounds with HIV RNase H inh-1; hit rate 39% among 1,000; Recombinant RT RNase H, fluorescent RNA/DNA duplex cleavage; AID 651; in the data active = inhibition above about 48%; inconclusive = no clear call, values can overlap the other calls
Numbers without * were called inactive; ? = inconclusive; · = no result shown. Many of the other results were omitted from the sample, so hits are more common in it than they were.

SMILES | HIV RNase H inh-1 | RmlC RmlD mix | HIV RNase H inh-2
CC(CCc1ccc(O)cc1)NCCc1ccc(O)c(O)c1 (stereo unspecified) | · | 10 | ·
CC(C)C[C@H]1COCCS(=O)(=O)N1Cc1cccc(F)c1 | · | 12 | ·
COc1ccccc1CN(Cc1cc2c(C)ccc(C)c2[nH]c1=O)Cc1nnnn1Cc1ccco1 | -12 | 6 | ·
Cc1cccc(C)c1NC(=O)CSc1nc(-c2ccco2)cc(C(F)(F)F)n1 | · | -30 | ·
C=CCn1c(SCC(=O)Nc2ccc3c(c2)OCO3)nc2ccccc2c1=O | -6 | -12 | ·
O=C(CCSCCC(=O)NCc1ccco1)NCc1ccco1 | 77* | 10 | 47*
CCOC(=O)CC(N)c1ccc2c(c1)OCO2 (stereo unspecified) | 0 | -11 | ·
CC1=Nn2c(nnc2-c2n[nH]c3c2CCC3)SC1 | -5 | -46 | ·
c1ccc2c(c1)CCN(c1nc3cc4c(cc3s1)OCO4)C2 | 43 | -5 | ·
Cc1ccc(NC2c3ncccc3C(=O)N2c2ccccc2C)cc1C (stereo unspecified) | 56* | 14 | 11
COc1cccc(C2/C(=C(\O)c3ccc4c(c3)OCCO4)C(=O)C(=O)N2CCCN(C)C)c1OC (stereo unspecified) | -8 | · | ·
O=C(CSc1ncn[nH]1)c1ccco1 | 39 | 6 | ·
O=C(Nc1ccc(F)cc1)Nc1nnc(-c2ccncc2)s1 | · | -4 | ·
Clc1ccc(-c2nnc3sc(-c4ccccn4)nn23)cc1 | -8 | 14 | ·
COc1ccccc1N=c1oc2c(OC)cccc2cc1C(=O)NCc1ccco1 | 70* | 3 | 72*
Cn1c(=O)n(C)c2cc(S(=O)(=O)N3CCOCC3)ccc21 | -6 | 3 | ·
CS(=O)(=O)N(CC(=O)N1CCc2ccccc2C1)Cc1ccc(Cl)cc1 | · | 9 | ·
COC(=O)CN1C(=O)C(O)(CC(=O)c2ccc(C)cc2)c2ccccc21 (stereo unspecified) | 54* | -19 | -1
O=C(Cn1c(=O)oc2cc(S(=O)(=O)N3CCCCCC3)ccc21)NC1CCCCCCC1 | 26 | -8 | ·
COC(=O)Nc1nnc(-c2ccncc2)s1 | 67* | 11 | ?
CCCCCCC(=O)N(O)C1CC(=O)N(c2ccc(Br)cc2)C1=O (stereo unspecified) | 24 | -5 | ·
CCOC(=O)c1c(C)oc2c1c1c(c3ccccc32)OCN(Cc2ccccn2)C1 | · | -11 | ·
O=C(O)C(O)c1ccccc1 (stereo unspecified) | · | -34 | ·
CCOC(=O)C1=C(C)NC(=O)NC1c1c(O)ccc2ccccc12 (stereo unspecified) | -3 | -9 | ·
Cc1oc(-c2nc3ccccc3n2C)cc1C(=O)c1ccccc1 | 44 | 9 | ·
SMILES | HIV RNase H inh-1 | RmlC RmlD mix | HIV RNase H inh-2
COC(=O)c1cccc(NC(=O)CSc2nnc(C)n2Cc2ccccc2)c1 | -12 | 3 | ·
CCCCS/C(=C(/C#N)C(N)=O)c1cc2c([nH]1)CCCC2 | 81* | -10 | 0
CN=C(c1ccco1)n1c(=S)nc(-c2ccco2)n(C)c1=S | 55* | 8 | ?
Cc1cc(-c2nnc3n2CCCCC3)c(C)n1-c1ccccc1 | -23 | 6 | ·
Cc1nc2cc(C(=O)O)ccc2s1 | 4 | 5 | ·
COc1ccc2ccccc2c1C1CC(=O)N2CN(C3CCCCC3)CSC2=C1C#N (stereo unspecified) | 82* | -8 | 60*
O=c1c2ccccc2nnn1CSc1nnc(-c2ccc3c(c2)OCO3)o1 | -27 | -15 | ·
CCCCCn1c(SCCCC)nc2c1c(=O)[nH]c(=O)n2C | 71* | ? | 61*
Clc1ccc(/C=N/c2c(-c3ccco3)nc3ccccn23)cc1 | · | 17 | ·
CCOc1ccccc1-c1nc(-c2ccc(NC(=O)c3ccc(Br)o3)cc2)no1 | 7 | -14 | ·
Cc1ccc(-n2nc(C)c3c2NC(=O)CSC3c2ccc3c(c2)OCO3)cc1 (stereo unspecified) | 60* | -6 | 64*
CCOC(=O)CSC1=C(C#N)C(c2ccccc2F)C(C(C)=O)=C(C)N1 (stereo unspecified) | 1 | 7 | ·
Nc1nnc(CSCc2ccc(F)cc2)s1 | 74* | 11 | 62*
O=C(Nc1cnn(Cc2ccc(F)cc2)c1)c1cc2nc(-c3ccco3)cc(C(F)(F)F)n2n1 | 59* | ? | 26
N#Cc1c(N)sc2c1CCCCCC2 | -43 | -15 | ·
OCCN1CCN(C(=S)c2ccc(Cl)c(Cl)c2)CC1 | 93* | 5 | 66*
O=C(Nc1cccc(C(F)(F)F)c1)N1CCC(c2nc(-c3ccc(F)cc3)no2)CC1 | 67* | 6 | 47
CCCC(=O)NC(C)c1nc(-c2ccc(C)cc2)no1 (stereo unspecified) | · | 8 | ·
O=c1[nH]c(=O)n(Cc2ccco2)c2c1C(C(F)(F)F)(C(F)(F)F)N=C(CCC1CCCCC1)N2 | · | 8 | ·
CN1CCN(C(=O)C2=C[C@@H](C(C)(C)C)C[C@@H](OCc3ccc(CO)cc3)O2)CC1 | · | 4 | ·
C#Cc1ccc([C@H]2C=C(C(=O)OCC=C)O[C@@H](OCCCCO)C2)cc1 | · | -97 | ·
CCOC(=O)c1[nH]c(COC(=O)CCCOc2ccccc2)c(C(=O)OCC)c1C | 8 | 5 | ·
CN1C[C@@H]2C(c3ccc(C(F)(F)F)cc3)C3(c4ccc(C#N)cc4)CC2(C3)[C@H]1c1ccccc1 (stereo partly specified) | · | 2 | ·
O=C(CSc1nnc(-c2ccco2)c(-c2ccco2)n1)Nc1ccccc1 | 87* | 9 | 37
Cc1ccc(NC(=O)c2cc(NC(=O)c3ccco3)ccc2N2CCCCC2)cc1 | 58* | -44 | 31
SMILES | HIV RNase H inh-1 | RmlC RmlD mix | HIV RNase H inh-2
CCOC(=O)CCc1c(C)nc(SCC(=O)O)c(C#N)c1C | 70* | -16 | 12
CC1(C)CC(=O)C2=C(C1)OC1=C(C(=O)CC(C)(C)C1)C2c1ccc(O)cc1O | 56* | -10 | -8
CCNc1nc2nonc2nc1NCC | -1 | 2 | ·
CC1(C)C=Cc2cc(-c3coc4cc(O)cc(O)c4c3=O)cc(O)c2O1 | · | 4 | ·
Cc1ccc(-n2c(N)c(C(=O)N3CCN(C)CC3)sc2=S)cc1 | 93* | -4 | 63*
Cc1ccc(CSc2nc3c(c(=O)[nH]2)C(c2ccncc2)C2=C(CCCC2=O)N3)cc1 (stereo unspecified) | 59* | 49 | 40
COc1ccc(N=c2oc3c(OC)cccc3cc2C(=O)NCc2ccco2)cc1OC | -4 | 7 | ·
CNc1sc(C(=O)c2ccc(F)cc2)c(N)c1-c1nc2ccccc2s1 | · | -9 | ·
O=C1c2ccccc2C(O)(Cc2ccccc2)N1c1ccc2c(c1)OCO2 (stereo unspecified) | -5 | -15 | ·
O=C(CCSc1ccccc1)Nc1ccc(OCc2ccccc2)cc1 | · | -6 | ·
S=C1NC[C@H](CC2CCCCC2)N1CC1CCCCC1 | · | 5 | ·
CCn1c2ccccc2c2nnc(SCc3ccccc3)nc21 | -34 | -2 | ·
Cc1c(C(=O)Oc2cccc3ccccc23)cnn1-c1ccccc1 | · | 8 | ·
COc1cccc(/C=N/n2c(N)c(S(=O)(=O)c3cccs3)c3nc4ccccc4nc32)c1OC | · | -28 | ·
CCc1ccc(N(C(=O)c2snc(C(N)=O)c2N)C(C(=O)NCCC(C)C)c2c[nH]c3ccccc23)cc1 (stereo unspecified) | · | -30 | ·
